Compounds with a hit are over-represented: about 2.8% of the library has one in this group of screens.
a7 integrin act: activators of alpha7 integrin expression for muscular dystrophy; alpha7betagal myoblasts, beta-gal FDG fluorescence, 48 h; Potency, µM (titrated, usually from 38.3 µM), for inactives: top-dose activation, hits mostly activators; 350,000 tested, 0.064% active;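 also: potency is read from the fitted curve at half-maximal effect; 100% = response of the positive control SU9516; nearly all actives have a fitted effect of over 60% in size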
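Alpha7betagal+/- myoblasts (passage 13) were plated 16-24 hr, then exposed to compounds (1:260 dilution of DMSO stock) for 48 hours at 37C. After MPER lysis, β-galactosidase reporter activity was read as FDG fluorescence (ex 480/em 540) after 30 minutes.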
MBNL1-CUG inh: MBNL1-poly(CUG) RNA binding inhibition | TR-FRET MBNL1-His/biotin-(CUG)12 binding, 665/545 ratio | Potency, µM (top dose mostly 57.5 µM), without a hit: at the highest dose activity change, negative = inhibition, most hits filed as inhibitors | 280,000 tested, 0.036% active; active = well fitted inhibition curve with a large enough effect in the signal ratio, with a control signal flat, not every such curve was filed as active; inconclusive = small, poorly fitted or top-dose-only effect, or effect the other way, or a change in a side signal; inactive = no such curve, though single readings can be large or run the other way; the % refers to the signal ratio; also: potency is read from the fitted curve at half-maximal effect; % is scaled to controls: 0 for no effect and ±100 for the full control effect
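Inhibition of protein-RNA binding appears as loss of TR-FRET between terbium anti-His antibody on MBNL1-His and streptavidin-XL665 on biotin-(CUG)12. Activity is normalized to buffer-only and uninhibited-complex controls.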
DRD3 antagonist: D3 dopamine receptor (human) antagonism; D3R cells, DiscoveRx beta-arrestin luminescence, antagonist mode; stronger effect = lower value; max response, negative = inhibition, %; 360,000 tested, 2.5% active; in the data active = max response below about -50%; inconclusive = no clear call, values can overlap the other calls; also: % is scaled to controls: 0 for no effect and ±100 for the full control effect
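Cells expressing the human receptor were seeded at 1500 cells/well, incubated overnight at 37 degrees C in 5% CO2, then exposed to library compounds with dopamine controls for 90 minutes at 37 degrees C before luminescent detection.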
PTHR1 ag: agonists of human PTHR1 parathyroid hormone receptor; Q03431; 410,000 tested, 0.075% active; HEK293 GP2 PTHR1 cells, GloSensor cAMP luminescence, 1 h; Potency, µM (series often up to 115 µM), inactives show at the highest dose activation, actives largely listed as activators; AID 743266; also: potency is read from the fitted curve at half-maximal effect; nearly all actives have a fitted effect of over 55% in size
Target sequence (Q03431 whole entry, looked up): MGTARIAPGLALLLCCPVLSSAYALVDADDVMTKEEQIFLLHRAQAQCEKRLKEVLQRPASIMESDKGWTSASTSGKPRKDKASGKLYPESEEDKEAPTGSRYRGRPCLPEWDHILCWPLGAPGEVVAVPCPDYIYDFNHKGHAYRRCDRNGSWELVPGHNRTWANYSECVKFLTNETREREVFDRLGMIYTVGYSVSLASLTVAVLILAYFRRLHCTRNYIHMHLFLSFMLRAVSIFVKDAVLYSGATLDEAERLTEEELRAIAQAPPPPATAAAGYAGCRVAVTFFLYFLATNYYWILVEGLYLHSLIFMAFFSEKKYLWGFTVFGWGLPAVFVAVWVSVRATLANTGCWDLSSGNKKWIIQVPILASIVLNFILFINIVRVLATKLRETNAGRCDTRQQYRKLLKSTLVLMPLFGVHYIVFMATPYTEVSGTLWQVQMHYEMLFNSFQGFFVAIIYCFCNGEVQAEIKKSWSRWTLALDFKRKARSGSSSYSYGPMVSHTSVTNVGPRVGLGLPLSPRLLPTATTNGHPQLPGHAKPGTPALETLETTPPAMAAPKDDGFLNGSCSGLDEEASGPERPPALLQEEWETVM
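HEK-293-derived GP2 cells expressing PTHR1 and a GloSensor cAMP reporter, 3,000/well, plated overnight, given luciferin plus IBMX (each 0.5 mM as added) for 1 h at 37 °C, then compound for 1 h at 37 °C. Luminescence was read after 15 min at room temperature.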
CBFb RUNX1 block: CBF-beta/RUNX1 interaction disruption; Q01196+Q13951; AlphaScreen CBFb-His/RUNX1-biotin binding, biochemical; Potency, µM (series often up to 59.8 µM), for inactives: at the highest dose activity, negative = inhibition, most hits filed as inhibitors; 230,000 tested, under 10 active; also: % of control where 0% means no effect
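Interaction loss through any mechanism counts as activity. Pre-formed complex of His-CBF-beta and biotin-RUNX1 (30 nM apiece) is incubated with compound 15 min, then with 50 ng nickel and 50 ng streptavidin beads for 90 min before AlphaScreen detection.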
D3 ag: activates the human D3 dopamine receptor; P35462; D3R DiscoveRx beta-arrestin cells, luminescence, 90 min; max activation, %; 410,000 tested, 0.58% active; AID 652048; in the data active = max activation above about 30%; also: 0% is about no effect
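Cells at 1500/well, incubated overnight, then treated with pinned compounds (dopamine as control) for 90 min at 37 degrees C. DiscoveRx reagent added for 30 - 60 minutes at room temperature; luminescence read.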
The depositor's hits bear a star; i = inactive; ? = inconclusive; nt = no result given; [ ] = remark or other dose. Unless noted, calls follow the shape of the dose curve; as a rule, active = well fitted curve in the direction sought with a large enough effect; inconclusive = small, poorly fitted or top-dose-only effect, or another doubt; inactive = no such curve, though single readings can be large; an effect the other way counts as inactive or inconclusive.

SMILES | a7 integrin act | MBNL1-CUG inh | DRD3 antagonist | PTHR1 ag | CBFb RUNX1 block | D3 ag
CCc1ccc2oc(C(=O)NCC(c3ccc(OC)cc3)N3CCCCC3)c(C)c2c1 (stereo not drawn) | -24% | 1% | -77* | -27% | nt | -16
O=C1c2sc3nc4ccccc4n3c2C(=O)N1c1ccccc1Cl | 3% | 1% | -87* | -21%[57.5 µM] | 0% | -3
COc1cc(C(=O)NC(=S)Nc2ccc(Cl)c(C(=O)O)c2)cc(OC)c1OC | 7% | 4% | -89* | -7%[57.5 µM] | 8% | -12
O=C(CCN1C(=O)COc2ccccc21)NCCN1CCc2ccccc2C1 | -26% | -2% | -62* | i | 6% | -33
COc1ccc(C(=O)NCC(c2ccc(F)cc2)N2CCOCC2)cc1S(=O)(=O)N1CCCC1 (stereo not drawn) | 3% | 2% | 8 | -10%[57.5 µM] | -7% | 8
CCOC1=C2[C@H](c3ccc(CC)cc3)N(S(=O)(=O)c3ccc(C)cc3)C[C@H]2C(C#N)(C#N)C(C#N)(C#N)C1 | nt | nt | 4 | -17% | nt | -3
Cn1nccc1C(=O)Nc1sc2c(c1C#N)CCCC2 | ? | -1% | -17 | -44% | nt | 1
Cc1ccc(N2CCN(CCCCN3C(=O)C4CCCN4C3=O)CC2)cc1 (stereo not drawn) | 5% | -9% | -78* | -8% | 0% | -17
O=C1C(Cl)=C(NCCc2ccccc2)C(=O)c2ccccc21 | -71% | nt | -71* | -7% | nt | -13
CN(CCOCCOc1ccc(Cl)cc1Br)Cc1ccccc1 | -37% | -2% | -64* | i | 8% | -18
CC12CCC(C(=O)Nc3ccncc3)(CC1O)C2(C)C (stereo not drawn) | 25% | 6% | -10 | i | 8% | -2
S=c1[nH]nc(-c2c[nH]c3ccccc23)o1 | 9% | -7% | -4 | i | nt | 8
Cc1onc(-c2ccccc2)c1-c1nnc(CN2CCN(S(=O)(=O)c3ccccc3)CC2)o1 | -38% | nt | 30 | -61% | nt | 3
Cc1cccc(N2CCN(C(=O)C3CCCN(S(=O)(=O)c4c(C)noc4C)C3)CC2)c1C (stereo not drawn) | -7% | nt | -6 | -36% | nt | 67*
CCCOc1ccc(C(=O)NNC(=S)NC(=O)c2cc(-c3ccc(Cl)cc3)nc3ccccc23)cc1 | 1% | 8% | -50* | -8%[57.5 µM] | -22% | -9
Cc1cc(C(=O)CCC(=O)NCc2ccccc2F)c(C)s1 | 1% | nt | 0 | i | nt | -2
CCOc1ccccc1NC(=O)CSc1nnc(CNC(=O)c2cc(OC)c(OC)c(OC)c2)o1 | 0% | -5% | -5 | -15% | nt | 0
COc1ccccc1C1CCN(Cc2cccc([N+](=O)[O-])c2)CC1 | -21% | -5% | -95* | -23% | -8% | -23
Cc1ccc(S(=O)(=O)NCC(=O)N(CC(=O)NCC2CCCO2)C2CCCC2)cc1 (stereo not drawn) | 5% | 5% | -1 | i | -3% | 3
Cc1ccc(C)c(NS(=O)(=O)c2cc3c(cc2Cl)NC(=O)CO3)c1 | nt | nt | nt | -5% | nt | -7
O=C1C2CCCN2C(=O)N1CCCCN1CCN(c2cccc(Cl)c2)CC1 (stereo not drawn) | -21% | -3%[11.5 µM] | -58* | i | 8% | -1
Cc1cc(C(C)(C)C)cc(C)c1COC(=O)CN1C(=O)NC2(CCCC2)C1=O | -36% | nt | -10 | -13% | nt | -1
COc1ccc(S(=O)(=O)N(CCCN2CCOCC2)Cc2cccc3ccccc23)cc1 | 7% | -9% | -85* | -18%[57.5 µM] | 19% | -20
COc1cc(NCCCCCCCN)c2ncccc2c1 | -4% | ? | -20 | i | -10% | -3
O=C(CCn1c(=O)sc2ccccc21)NCCC1=CCCCC1 | 18% | -6% | -108* | i | 0% | -30
SMILES | a7 integrin act | MBNL1-CUG inh | DRD3 antagonist | PTHR1 ag | CBFb RUNX1 block | D3 ag
Cc1ccc(/C=C(\C#N)C(=O)Nc2c(C)cccc2C)s1 | 0% | 15% | -80* | i | -6% | -10
COc1cccc(C(C(=O)NC2CCCC2)N(C(=O)c2ccco2)c2ccc(-n3cnnn3)c(C)c2)c1OC (stereo not drawn) | 11% | -5% | -8 | i | 1% | -6
Cc1ccc(-c2nn(-c3cccc(F)c3)cc2CN(Cc2nccn2C)C(C)C)o1 | 0% | -11% | -3 | i | -10% | 3
N#CCCN(Cc1cccnc1)C(=S)NC1CC2C=CC1C2 (stereo not drawn) | -9% | 3% | -22 | i | -2% | -7
Cc1ccc([N+](=O)[O-])cc1S(=O)(=O)Nc1ccccn1 | -27% | 15% | 1 | -5% | 4% | 5
COc1ccc(NC(=S)N2CCCN(Cc3cccc(Cl)c3)C2)cc1 | -32% | -17% | -80* | i | -7% | -13
COc1cc(C(CCN2CCN(c3ccccc3)CC2)c2c(OC)cc(OC)c3c(C)cc(=O)oc23)cc(OC)c1OC (stereo not drawn) | -14% | -5% | -121* | i | -6% | -75
O=C(CN(C(=O)c1ccccc1Cl)N1C(=O)CCCC1=O)c1ccc(Cl)cc1 | 6% | -2% | -2 | -20% | 1% | -14
Cc1c(C#N)c(O)n(CCO)c(=O)c1N=Nc1ccc2c(c1)COC2=O | 3% | ? | -59* | 21% | 11% | -46
CCOC(=O)Cc1nnc(NC(=O)CSc2ccc(Cl)cc2)s1 | 15% | 6% | -53* | i | -2% | -1
C=C(C)COc1ccc(-c2[nH]ncc2Oc2ccccc2OCC)c(O)c1 | -46% | 13% | ? | -6%[57.5 µM] | 10% | -6
CCOc1ccc(S(=O)(=O)N(C)c2ccc(OCC(=O)Nc3nc(-c4cc(OC)ccc4OC)cs3)cc2)cc1 | 13% | 125% | 0 | i | -9% | 2
COc1ccc(NC(=O)c2ccc(NC(=O)CN3CCN(c4ccccc4O)CC3)cc2)cc1 | 6% | nt | -14 | -18% | nt | -2
Cc1cc(-c2nn(-c3ccccc3F)cc2CN2CCCC(O)C2)c(C)s1 (stereo not drawn) | 11% | -1% | -13 | 8% | 0% | -7
O=C(COc1ccccc1)Nc1nnc2n1CCS2 | nt | nt | nt | i | nt | 10
CCc1cc(SC#N)cc(C)c1NC(=O)CCl | -13% | 11% | -56* | i | -1% | -7
CCN(CC)S(=O)(=O)c1ccc2[nH]c(=O)cc(C(=O)Nc3ccc(C)c(S(=O)(=O)N(CC)CC)c3)c2c1 | 20% | -5% | 3 | i | -1% | -10
Cc1ccc(C(C)(C)C)c(OCCOCCN2CCCC2)c1 | -2% | -16% | -54* | i | 4% | -30
Cc1ccc(NC(=O)C2(C)CCN2C(=O)CC(c2ccccc2)c2ccccc2)cc1 (stereo not drawn) | nt | nt | -25 | -21% | nt | 67*
Cc1ccc(SC2=C(Sc3ccc(C)cc3)C(=O)c3ccccc3C2=O)cc1 | -16% | 3% | -114* | i | 0% | -18
COc1ccc(/C=C/CN2CCC(C(=O)NC(c3ccc(F)cc3)c3ccc4ccccc4n3)CC2)cc1 (stereo not drawn) | nt | nt | -76* | -17% | nt | -13
CC1(C)C(O)CC[C@]2(C)C1CC[C@@]1(C)C2C(=O)C=C2[C@@H]3C[C@@](C)(C(=O)O)CC[C@@]3(C)CCC21C (stereo partly drawn) | nt | nt | nt | nt | 8% | nt
Cc1oc(-c2ccc(C(=O)Nc3ccccc3F)cc2)nc1COc1ccccc1 | nt | nt | nt | -26% | nt | 1
COc1ccc(CCNC(=O)C2CC(c3cc(C(F)(F)F)cc(C(F)(F)F)c3)=NO2)cc1 (stereo not drawn) | 14% | 1% | 5 | i | 23% | 33*

Screening results as filed in PubChem BioAssay.
